# In the library only some 1.1% were active in any assay of this set; here they are far more common.
# uPA surface inh: inhibitors of cell surface uPA generation | cell surface uPA generation assay, qHTS | Potency, µM (doses to about 38.3 µM), actives largely listed as inhibitors | hit rate 0.31% among 330,000; active means well fitted inhibition curve with a large enough effect; inconclusive means small, poorly fitted or top-dose-only effect; inactive means no such curve, though single readings can be large or run the other way; tested in mouse RAW 264.7 cells; further: nearly all actives have a fitted effect of over 55% in size
# CtBP-E1A inh: CtBP/E1A binding inhibition. activity change, % (no concentration beside the values). AID 651724. hit rate 0.49% among 340,000. AlphaScreen GST-E1A/His-CtBP binding, 1536-well; active compounds read low; in the data active means activity change below about -65%; inconclusive means mostly about -30% to -63%
#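 Homogeneous bead-based format: GST-tagged E1A captured on glutathione donor beads, His-tagged CtBP on nickel acceptor beads; compounds precede bead addition by 2 h at 37 °C.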
# MBNL1-CUG inh: blocks human MBNL1 binding to CUG repeat RNA; TR-FRET MBNL1-His/biotin-(CUG)12 binding, 665/545 ratio; hit rate 0.036% among 280,000; AID 2675; Potency, µM (titrated, usually from 57.5 µM), hits mostly inhibitors; Q9NR56; active means well fitted inhibition curve with a large enough effect in the signal ratio, with a control signal flat, not every such curve was filed as active; inconclusive means small, poorly fitted or top-dose-only effect, or effect the other way, or a change in a side signal; inactive means no such curve, though single readings can be large or run the other way; the % refers to the signal ratio
# Target sequence (Q9NR56 whole entry, looked up): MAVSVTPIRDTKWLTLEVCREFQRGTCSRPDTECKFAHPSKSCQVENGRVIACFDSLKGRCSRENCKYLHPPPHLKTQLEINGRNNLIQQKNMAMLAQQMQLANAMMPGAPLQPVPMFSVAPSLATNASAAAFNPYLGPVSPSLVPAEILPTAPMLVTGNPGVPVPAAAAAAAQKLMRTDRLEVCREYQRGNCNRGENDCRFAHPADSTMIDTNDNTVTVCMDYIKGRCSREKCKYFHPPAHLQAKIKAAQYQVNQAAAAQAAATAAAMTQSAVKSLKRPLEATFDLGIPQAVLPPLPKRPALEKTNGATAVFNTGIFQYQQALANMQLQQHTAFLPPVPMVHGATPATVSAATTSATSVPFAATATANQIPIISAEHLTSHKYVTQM
#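 TR-FRET between His-tagged MBNL1 and biotin-(CUG)12 RNA, detected with Tb anti-His antibody (0.055 ng/ul) and streptavidin-XL665 (5 nM), 60 min at room temperature. Compounds titrated 92 nM to 58 uM; 665/545 nm ratio normalized to buffer and complex controls.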
# Mito fusion act: mitochondrial division inhibition or fusion activation | S. cerevisiae fusion-defective mutant growth rescue, CellTiterGlo 48 h | Potency, µM (highest dose often 46.1 µM), actives largely listed as activators | hit rate 0.23% among 320,000; further: nearly all actives have a fitted effect of over 45% in size
#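 S. cerevisiae fusion-defective temperature-sensitive mutants (e.g. fzo1-1, mgm1-5) grown 48 h at 37C in YPEG (ethanol/glycerol non-fermentable) medium with 23 nl compound per well; growth rescue read as CellTiterGlo luminescence.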
# Six1-Eya2 inh: blocks human Six1 binding to Eya2. hit rate 0.56% among 360,000. AlphaScreen GST-Six1/His-Eya2 binding, biochemical; active compounds read low. activity change, % (no concentration beside the values). AID 651725; in the data active means activity change below about -65%; inconclusive means mostly about -30% to -63%
#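 AlphaScreen with GST-Six1 and His-Eya2 (5X mix: 250 nM and 500 nM), glutathione donor and nickel acceptor beads; buffer 50 mM Tris pH 8.0, 300 mM NaCl, 1 mM TCEP; 1 h at 37 C in the dark.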
# MBNL1 TRFRET: blocks human MBNL1 binding to CUG repeat RNA, TR-FRET validation | shares compounds with MBNL1-CUG inh | TR-FRET MBNL1-His / biotin-(CUG)12 binding, 60 min | Potency, µM (doses to about 57.6 µM), most hits filed as inhibitors | hit rate 50% among 140 | AID 493199
# MBNL1-CUG Alpha: blocks MBNL1 binding to (CUG)12 RNA in AlphaScreen | shares compounds with MBNL1-CUG inh | AlphaScreen MBNL1-His / biotin-(CUG)12 binding | Potency, µM (doses to about 57.7 µM), usual class: inhibitors | hit rate 30% among 140 | AID 493205
# MBNL1 HTRF CS: MBNL1-CUG RNA binding inhibitor counterscreen activity. shares compounds with MBNL1-CUG inh. His-Menin/biotin-MLL peptide TR-FRET counterscreen. Potency, µM (doses to about 57.6 µM), most hits filed as inhibitors. hit rate 20% among 120. AID 651843
# A number is an active result; - = inactive; ? = inconclusive; . = not tested or not shown; [ ] = dose if it differs, or a comment. Unless noted, the call rests on the fitted dose curve; in most records, active means well fitted curve in the direction sought with a large enough effect; inconclusive means small, poorly fitted or top-dose-only effect, or another doubt; inactive means no such curve, though single readings can be large; an effect the other way counts as inactive or inconclusive.
SMILES,uPA surface inh,CtBP-E1A inh,MBNL1-CUG inh,Mito fusion act,Six1-Eya2 inh,MBNL1 TRFRET,MBNL1-CUG Alpha,MBNL1 HTRF CS
Cc1nonc1C(=O)N/N=C/c1ccncc1,-,.,-,-,-,.,.,.
COC(=O)Nc1csc2c1NC(=O)CCCC2,-,-,.,-,-,26µM,10µM,-
COc1cc2c(C#N)c(N3CCCCC3)nc(N)c2c(N)n1,-,-,-,-,-,-,-,-
CCC(=O)NC(c1ccc(OC)cc1)c1cc(Cl)c2cccnc2c1O (stereo not given),-,?,-,-,?,.,.,.
Cc1oc2nc(SCCCC(=O)NCCO)nc(N)c2c1C,-,-,20µM,-,-,?,?,-
CC(C)N1CCC2(CC1)C(C#N)=C(N)NC(S)=C2C#N,.,.,?,-,.,21µM,-,18µM
CC(=O)N(C(C)=O)c1ccc(Oc2ccc(Oc3ccc(N(C(C)=O)C(C)=O)cc3)cc2)cc1,.,-,.,.,-,.,.,.
CC(C)OC(=O)CSc1nnc(-c2cnccn2)n1C,-,-,40µM,-,-,?,-,-
Cc1ccccc1Cn1c(Oc2ccccc2F)nc2c1c(=O)n(C)c(=O)n2C,.,.,.,-,.,.,.,.
N.N.N.N.N.N.N.N.N.N.N.N.N.N.O.O.[Cl-].[Cl-].[Cl-].[Cl-].[Cl-].[Cl-].[Ru].[Ru].[Ru],.,.,.,.,.,?,0.18µM,.
CCCN1C[C@H](CSC)C[C@@H]2c3cccc4[nH]cc(c34)C[C@H]21,-,-,?,-,-,?,-,.
O=C1Cc2ccccc2C(=O)N1Cc1ccccc1,-,-,25µM,-,-,-,?,-
Cc1ccc(NC(=S)N2CCCC(c3nc4ccccc4[nH]3)C2)cc1 (stereo not given),-,.,-,-,-,.,.,.
COc1ccc(NC(=O)CCc2nc3ccccc3c(=O)[nH]2)cc1S(=O)(=O)N1CCCCC1,-,-,.,.,-,.,.,.
O=C(Nc1cc(=O)[nH]c(=O)[nH]1)c1cccc(C(F)(F)F)c1,-,-,-,-,-,.,.,.
COC(=O)NCc1cc2cc(Cl)ccc2[nH]1,.,-,40µM,-,-,-,-,-
COc1ccc(CCNC(=O)C2CC(=O)N(c3ccc(C)cc3)C2)cc1OC (stereo not given),-,-,-,-,-,?,-,-
Cc1cc(Nc2ccccc2)nc(NCc2ccccc2)n1,-,-,40µM,-,-,?,3.7µM,-
CCNC(=S)N1CCN(c2ccccn2)CC1,-,-,-,-,-,.,.,.
COc1ccc(/C=N/NC(=O)c2ccncc2)c(OC)c1,-,.,-,-,-,.,.,.
CCN(CC)C(=O)c1ccccc1NC(=O)c1cccc(S(=O)(=O)N(CC)CC)c1,-,-,-[11.5 µM],-,-,.,.,.
CC1(Oc2ccc(CC#N)cc2)CCN(Cc2ccc(-n3ccnc3)cc2)C1 (stereo not given),.,-,.,.,-,.,.,.
NC(=NCc1ccc2c(c1)OCO2)NC(=O)c1ccccc1,-,-,.,-,-,13µM,13µM,-
O=C1NC(=O)C2C1C(c1ccccc1)N1C3C(=O)NC(=O)C3C(c3ccccc3)N21 (stereo not given),-,-,32µM,-,-,?,?,-
CCOC(=O)C1CC2=C(CC(C)(C)CC2=O)N(CCOC)C1=O (stereo not given),-,-,.,.,-,.,.,.
O=c1[nH]c(Nc2ccc(F)cc2)cc2ccccc12,.,?,.,-,-,33µM,13µM,-
CCOC(=O)CCCCC(=O)c1[nH]c(=O)[nH]c1Cn1ccnc1,-,-,40µM,-,-,41µM,?,-

# Bioassay records as filed in PubChem BioAssay.
